MBNL1-CUG inh: qHTS Assay for Inhibitors of MBNL1-poly(CUG) RNA binding. TR-FRET MBNL1-His/biotin-(CUG)12 binding, 665/545 ratio. Potency, µM (doses to about 57.5 µM), for the others: at the top dose activity change, negative = inhibition, usual class: inhibitors. 0.036% of 280,000 active; active = well fitted inhibition curve with a large enough effect in the signal ratio, with a control signal flat, not every such curve was filed as active; inconclusive = small, poorly fitted or top-dose-only effect, or effect the other way, or a change in a side signal; inactive = no such curve, though single readings can be large or run the other way; the % refers to the signal ratio; also: % is scaled to controls: 0 for no effect and ±100 for the full control effect
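MBNL1-His + Biotin-(CUG)12, cpd titration 92 nM–58 uM; Tb anti-His Ab 0.055 ng/ul, SA-XL665 5 nM (final); 60 min RT; ratiometric 665/545 nm, Ex 340 nm; normalized to buffer and full-complex controls.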
BCR signal inh: qHTS Assay to Find Inhibitors of Chronic Active B-Cell Receptor Signaling; AID 493014, 2011; ABC-DLBCL IkBa-CBG/CBR reporter, luminescence ratio, 4 h; Potency, µM (series often up to 46.1 µM), for inactives: at the top dose activity change, negative = inhibition, actives largely listed as inhibitors; 0.05% of 340,000 active; active = well fitted inhibition curve with a large enough effect in the signal ratio, with a control signal flat, not every such curve was filed as active; inconclusive = small, poorly fitted or top-dose-only effect, or effect the other way, or a change in a side signal; the % refers to the signal ratio;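 also: plate controls were basal doxycycline-induced cells for no effect and cells given 10 µM MG132 for full effect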
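TMD8 ABC-DLBCL cells carrying doxycycline-inducible green luciferase fused to IkappaBalpha plus unfused red luciferase were exposed to compounds (up to 46 uM) for 4 hrs at 37C. Activity came from the overlap-corrected green/red luminescence ratio.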
B2AR arrestin: qHTS assay of beta-arrestin-biased ligands of beta2-adrenergic receptor | Beta-2 adrenergic receptor (Homo sapiens), P07550 | beta-arrestin recruitment to beta2AR, cell-based reporter | Potency, µM (top dose mostly 46.1 µM), for inactives: at the highest dose activation, actives largely listed as activators | 0.02% of 330,000 active;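 also: 0% = DMSO controls and full agonism = EC100 isoproterenol or metaproterenol; nearly all actives have a fitted effect of over 65% in size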
Target sequence (P07550 whole entry, looked up): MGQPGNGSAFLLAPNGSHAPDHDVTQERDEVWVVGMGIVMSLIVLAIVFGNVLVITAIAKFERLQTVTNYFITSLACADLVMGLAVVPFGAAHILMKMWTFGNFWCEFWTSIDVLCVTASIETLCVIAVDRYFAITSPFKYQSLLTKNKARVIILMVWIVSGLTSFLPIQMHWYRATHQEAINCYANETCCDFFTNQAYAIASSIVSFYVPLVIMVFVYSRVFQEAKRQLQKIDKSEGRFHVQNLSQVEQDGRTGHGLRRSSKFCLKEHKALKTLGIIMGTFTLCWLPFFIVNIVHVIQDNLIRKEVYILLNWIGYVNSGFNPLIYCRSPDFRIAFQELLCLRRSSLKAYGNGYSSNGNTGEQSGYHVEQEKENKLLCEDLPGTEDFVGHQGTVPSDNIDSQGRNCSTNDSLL
Tb PFK inh-1: qHTS Assay to Find Inhibitors of T. brucei phosphofructokinase. ATP-dependent 6-phosphofructokinase (Trypanosoma brucei brucei), O15648. T. brucei PFK, ADP-Glo luminescence. Potency, µM (titrated, usually from 57.5 µM), for inactives: at the top dose activity, negative = inhibition, most hits filed as inhibitors. 0.17% of 330,000 active. AID 485367, 2010;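 also: 0% = uninhibited 1x PFK enzyme wells and -100% = no-enzyme wells; nearly all actives have a fitted effect of over 60% in size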
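Luminescent ADP detection (ADP-Glo, two-step: ATP depletion then ADP-to-ATP conversion for luciferase) reported PFK activity after 45 min room-temperature reaction of 1.25 nM enzyme with 0.5 mM F6P and 0.1 mM ATP at pH 8.0.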
TbPFK ATP: Tb PFK orthogonal confirmatory assay using ATP depletion (Kinase-Glo Plus) as an alternative measure of Tb PFK activity: Hit Validation. shares compounds with Tb PFK inh-1. Tb PFK enzyme, ATP depletion, Kinase-Glo Plus luminescence. Potency, µM (highest dose often 57.5 µM), without a hit: at the highest dose inhibition. 47% of 1,100 active; calls by dose curve; also: nearly all actives have a fitted effect of over 60% in size
Tb PFK inh-2: Inhibitors of T. brucei phosphofructokinase: Hit Validation | 41% of 1,100 active | shares compounds with Tb PFK inh-1 | AID 504637, 2011 | Potency, µM (titrated, usually from 57.5 µM), for inactives: at the top dose activity change, negative = inhibition, most hits filed as inhibitors | purified T. brucei PFK, ADP-Glo luminescence, 45 min;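 also: plate controls were full PFK enzyme control for no effect and no enzyme control for full effect; nearly all actives have a fitted effect of over 60% in size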
The depositor's hits bear a star; u = inconclusive; x = no result given. This is a sample that favours compounds with a hit; in the whole collection about 0.27% have one here. Unless noted, calls follow the shape of the dose curve; as a rule, active = well fitted curve in the direction sought with a large enough effect; inconclusive = small, poorly fitted or top-dose-only effect, or another doubt; inactive = no such curve, though single readings can be large; an effect the other way counts as inactive or inconclusive. Potency is read from the fitted curve at half-maximal effect.

SMILES	MBNL1-CUG inh	BCR signal inh	B2AR arrestin	Tb PFK inh-1	TbPFK ATP	Tb PFK inh-2
Cc1cc(C)cc(-c2nnc(SCC(=O)c3c(N)n(C4CC4)c(=O)[nH]c3=O)o2)c1	x	9%	0%	0%	x	x
Cc1c(Br)c([N+](=O)[O-])nn1CC(=O)Nc1ccc(C(N)=O)cc1	u	-2%	0%	19µM*	13µM*	27µM*
O=C(COC(=O)Cc1ccc(Cl)cc1)NCc1ccco1	x	0%	0%	u	8.5µM*	6.7µM*
O=C(OCc1cccc([N+](=O)[O-])c1)c1ccc[nH]c1=O	10%	1%	0%	7.6µM*	8.5µM*	6.7µM*
Cc1cc(OC(F)F)ccc1NC(=O)Nc1ccc([N+](=O)[O-])cc1	-24%	u	0%	u	u	u
Cc1cc(C(=O)NNC(=O)Cc2ccc(Cl)c(Cl)c2)c(C)o1	x	-16%	0%	27µM*	12µM*	30µM*
O=C1CC2(CCN(C(=O)c3cccc(Br)c3)CC2)Oc2ccccc21	x	-10%	0%	14%	x	x
O=[N+]([O-])c1ccc(Cc2cncc(O)c2)cc1	u	-5%	0%	u	x	x
CN1CN(c2cccc([N+](=O)[O-])c2)CN=C1N[N+](=O)[O-]	u	0%	-2%	27µM*	u	u
CC(NC(=O)c1ccc(Cl)c(Cl)c1)c1ccc(-c2ccccc2)cc1 (stereo not given)	-12%	12%	0%	-1%	x	x
CCOC(=O)C1=C(N)OC2=C(C(=O)CC(C)(C)C2)C1c1cc(CSc2nnnn2C)cs1 (stereo not given)	x	2%	1%	u	-1%	1%
Cc1ccc(NC(=O)CN2C(=O)S/C(=C\c3cccn3-c3cccc(C(=O)O)c3)C2=O)cc1C	-1%	12%	0%	-19%	x	x
O=C(CCCCCn1c(=O)[nH]c2ccccc2c1=O)NCc1cccc(Cl)c1	x	0%	x	x	x	x
C/C(=N\NC(=O)CNc1ccccc1Cl)C(C)(C)C	0%	-9%	0%	-12%	x	x
CC(C)c1c(Cl)c(O)c(-c2ccccc2)c(=O)n1-c1ccc(F)cc1	u	0%	-1%	u	u	u
S=C(c1ccc(Br)cc1)N1CCN(Cc2ccccc2)CC1	5%	18%	0%	u	8.5µM*	27µM*
Cc1ccc(NC(=O)CN2C(=O)N/C(=C/c3cccn3-c3ccc(C(=O)O)cc3)C2=O)cc1	u	-6%	0%	u	1.7µM*	u
O=C(Nc1ccc2ccccc2c1)c1ccccc1O	-3%	u	-1%	u	-33%	u
Clc1ccc(CN2C3=NCCCN3c3ccccc32)c(Cl)c1	-3%	0%	0%	10%	x	x
CCN1C[C@@H]2[C@@H]3C(=O)N(C)C(=O)[C@@H]3[C@](Cc3ccccc3)(C(=O)OC)N2C1=NC1CCCCC1	x	-5%	-1%	-7%	x	x
Nc1ncnc2c1ncn2[C@@H]1O[C@H](CNCc2ccc(OCC(=O)Nc3nccs3)cc2)[C@@H](O)[C@H]1O	x	-6%	-1%	0%	x	x
COc1ccc(OC)c(N2C(=O)CC(NNC(=O)c3ccc4c(c3)OCO4)C2=O)c1 (stereo not given)	x	-13%	0%	8%	x	x
CC(NCc1ccc(Cl)c(Cl)c1)C(O)c1ccccc1 (stereo not given)	-3%	u	0%	u	12µM*	24µM*
O=C(O)CCN1C(=O)c2ccc(NC(=O)Cc3ccc(Cl)cc3)cc2C1=O	12%	0%	0%	19µM*	u	27µM*
O=C(Nc1ccc(Cl)c(Cl)c1)N1CCSC1c1ccco1 (stereo not given)	5%	u	-1%	13µM*	12%	-11%
